D1 agonist: activates the human D1 dopamine receptor; P21728; HEK293 T-REx D1 cells, calcium flux, agonist mode; activation, % at 2 µM; 360,000 compounds, 1% hits; AID 504660; in the data active means activation above about 30%; further: 0% is about no effect
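Inducible HEK293 T-REx D1 cells, force-coupled to calcium signalling, were plated at 4000 cells/well with tetracycline and held overnight at 30 C. After no-wash calcium dye loading, compound-evoked calcium rise over 180 s flagged agonists.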
D1 antag: blocks dopamine activation of the human D1 receptor; P21728; HEK293 TREx D1 cells, calcium flux, dopamine EC80; hits give low values; activity change, negative = inhibition, % at 10 µM; 360,000 compounds, 3.2% hits; AID 504652; in the data active means activity change below about -30%; further: on the % scale 0 is the no-effect control and ±100 the full control effect
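HEK293 T-REx cells expressing inducible, force-coupled D1 receptor; no-wash Ca dye, 30–90 min RT. Cmpd → 180 s read at 1 Hz → EC80 DA → 180 s read.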
D1 PAM: enhances dopamine response at the human D1 receptor | P21728 | HEK293 TREx D1 cells, calcium flux, dopamine EC20 potentiation | potentiation, % at 10 µM | 360,000 compounds, 0.036% hits; in the data active means potentiation above about 30%; further: 0% is about no effect
TRPV1 PAM: human TRPV1 potentiation | Q8NER1 | TRPV1-expressing cells, Fluo-8 calcium influx, capsaicin EC20 potentiation | potentiation, % at 8.33 µM | 320,000 compounds, 0.02% hits; in the data active means potentiation above about 80%; inconclusive means between about 30% and that limit; further: 0% is about no effect
Target sequence (Q8NER1 whole entry, looked up): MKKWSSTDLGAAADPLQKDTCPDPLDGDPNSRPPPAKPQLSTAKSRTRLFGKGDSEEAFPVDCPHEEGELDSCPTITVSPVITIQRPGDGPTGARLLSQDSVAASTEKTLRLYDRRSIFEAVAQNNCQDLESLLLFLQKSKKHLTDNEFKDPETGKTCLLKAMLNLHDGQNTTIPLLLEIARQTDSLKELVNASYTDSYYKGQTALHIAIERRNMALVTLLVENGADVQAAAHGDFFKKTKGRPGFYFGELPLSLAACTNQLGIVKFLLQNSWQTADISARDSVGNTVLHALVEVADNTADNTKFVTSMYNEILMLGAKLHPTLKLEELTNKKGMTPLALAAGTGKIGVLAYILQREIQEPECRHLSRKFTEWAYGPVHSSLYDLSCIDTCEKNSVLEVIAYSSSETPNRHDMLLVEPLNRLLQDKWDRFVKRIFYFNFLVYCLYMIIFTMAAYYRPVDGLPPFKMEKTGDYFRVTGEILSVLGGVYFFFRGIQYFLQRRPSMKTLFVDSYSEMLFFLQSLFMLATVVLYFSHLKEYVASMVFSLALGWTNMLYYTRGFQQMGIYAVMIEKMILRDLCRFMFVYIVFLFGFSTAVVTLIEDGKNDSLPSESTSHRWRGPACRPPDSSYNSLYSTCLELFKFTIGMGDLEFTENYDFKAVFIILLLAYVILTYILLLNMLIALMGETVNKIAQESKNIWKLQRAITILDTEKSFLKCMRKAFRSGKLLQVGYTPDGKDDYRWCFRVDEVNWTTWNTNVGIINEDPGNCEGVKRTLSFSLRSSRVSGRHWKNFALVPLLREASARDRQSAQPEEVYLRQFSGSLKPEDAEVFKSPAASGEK
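Fluo-8 calcium influx in TRPV1-expressing cells, kinetic read (ex 480/em 520 nm). Compound added and read 3 min for agonist activity, followed by capsaicin at EC20 final and 2 min further read for enhancement.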
TRPV1 agonist: human TRPV1 agonism. Q8NER1. TRPV1-expressing cells, Fluo-8 calcium influx, agonist mode. activation, % at 8.33 µM. 320,000 compounds, 0.19% hits. AID 540275; in the data active means activation above about 80%; inconclusive means between about 30% and that limit; further: 0% is about no effect
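Fluo-8 calcium influx in TRPV1-expressing cells, kinetic read (ex 480/em 520 nm). Compound added and read 3 min for agonist activity, followed by capsaicin at EC20 final and 2 min further read for enhancement.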
* marks the source's active call; other numbers are inactive results; u = inconclusive; x = not tested or not shown; ! = not confirmed by another sample. Sampled rows, rich in hits. Any-hit rate of the full collection: about 4.2%.

SMILES | D1 agonist | D1 antag | D1 PAM | TRPV1 PAM | TRPV1 agonist
COc1ccc(/C=C(/C#N)C(=O)Nc2ccccc2C)cc1C(=O)O | 2.4 | -3.7 | -1.2 | -1.2 | -1.0
Oc1ccc(C=NC2CCCCC2)cc1 | 0.7 | -35.1* | -8.2 | 9.4 | -3.6
Cc1sc2ncn(/N=C/c3cn(-c4ccccc4)nc3-c3ccccc3)c(=O)c2c1C | 0.9 | -22.7 | -3.0 | -3.3 | -1.6
Cc1cc(C(=O)CN2C(=O)NC(C)(c3cccc(Br)c3)C2=O)c(C)n1Cc1ccco1 (stereo unspecified) | 2.0 | -36.8* | 3.6 | -8.5 | -3.6
Cc1cccc(OCC(=O)Nc2nc3c(s2)CC(C(C)(C)C)CC3)c1C (stereo unspecified) | 13.7 | 11.7 | -2.2 | x | x
CCOC(=O)C1=C(N)n2c(s/c(=C/c3ccco3)c2=O)=C(C(=O)OC)C1c1ccco1 (stereo unspecified) | 50.3* | -1.0 | 2.5 | -11.2 | u
O=S(=O)(NNC(=S)NCC1CCCO1)c1cc(Cl)ccc1Cl (stereo unspecified) | 4.7 | -38.9* | -2.2 | -8.5 | 3.9
Cc1ccccc1Nc1nc(-c2cccnc2)nc2ccccc12 | 1.8 | -28.4 | -2.5 | -17.5 | u
COc1cccc2c1C(=O)c1c(O)c3c(c(O)c1C2=O)C[C@@](O)(C(=O)CO)C[C@@H]3O[C@H]1C[C@H](N)[C@H](O)[C@H](C)O1 | 34.4* | -6.6 | -4.0 | 2.5 | 6.4
CCOc1ccccc1NC(=O)c1nn(C)c2c1CSc1ccccc1-2 | 2.8 | 6.3 | -2.4 | x | x
CCn1c(=N)n(CCOc2ccc(Br)cc2)c2ccccc21 | 88.6* | -25.8 | 4.0 | x | x
CCCCOC(=O)c1ccc(NC(=O)c2ccc3c(c2)CCN3S(C)(=O)=O)cc1 | 5.3 | -14.1 | -0.3 | x | x
O=C(CCCCn1c(=O)c2ccccc2n(Cc2ccccc2F)c1=O)NCc1ccccc1Cl | 0.0 | -23.4 | 1.8 | x | x
NC(=Nc1ccc(Cl)cc1)c1ccccc1 | 70.8* | -53.2* | -3.0 | -3.3 | 12.7
Cc1cc(NO)c(C(C)C)cc1N=O | 36.4* | -29.3 | -10.3 | -0.9 | -4.9
CCc1nn(CC(=O)NCCCN2CCN(CC)CC2)c(=O)c2cc3occc3n12 | 2.4 | -34.9*! | -2.7 | -1.4 | -0.7
O=C(COc1ccccc1Cl)Nc1ccc(N2CCN(C(=O)c3ccccc3)CC2)cc1 | 1.7 | -52.2* | 2.9 | 2.2 | 1.1
O=C(O)COc1ccc(C(=O)c2ccccc2)cc1 | 5.6 | -30.5* | -2.5 | -2.7 | 1.6
COc1ccc(C(=O)N2c3nc(-c4ccco4)nn3C3(CCCCC3)[C@@H]3CCCC[C@@H]32)cc1OC | 4.9 | 17.6 | -1.3 | x | x
Cc1ccccc1NCN1C(=O)C2CCC(C)(C1=O)C2(C)C (stereo unspecified) | 7.9 | 22.3 | 0.0 | -17.6 | 13.6
CCc1ccc(C(=O)c2cn(CC(=O)Nc3cc(OC)ccc3OC)c3nc(C)ccc3c2=O)cc1 | 6.5 | -49.0* | -2.2 | x | x
COc1ccccc1CCNC(=O)C(=O)NCC1OCCCN1S(=O)(=O)c1cc(C)ccc1C (stereo unspecified) | 5.9 | 1.4 | -7.2 | 12.2 | -4.4
COc1ccc(Br)cc1CNC(=O)CCCn1c(=O)c2cccn2c2ccccc21 | 1.3 | 4.5 | -2.8 | x | x
Cc1nnc2c3ccccc3c(-c3ccc(O)cc3)nn12 | 5.8 | -7.1 | -3.5 | -1.0 | -2.2
CCN1C(=NCCN2CCOCC2)N[C@@H](CCc2ccccc2)C(C(=O)OC)=C1C | 0.6 | 3.8 | 3.2 | -9.3 | 2.7
SMILES | D1 agonist | D1 antag | D1 PAM | TRPV1 PAM | TRPV1 agonist
COc1ccc(CNc2nc3ccccc3n2CCN2CCCCC2)cc1 | 4.6 | x | -3.5 | -17.5 | 28.4
CCOC(=O)C1[C@H]2C(=O)N(C(C)c3ccc(OC)cc3)C[C@]23C=C[C@H]1O3 (stereo partly specified) | -0.3 | -41.1* | 2.2 | -3.9 | -1.3
Cc1ccccc1NC(=O)c1sc2nc3c(cc2c1N)CCCC3 | -1.0 | 3.5 | -1.2 | x | x
CCc1cccc(C)c1NC(=O)CN1C(=O)c2ccccc2Sc2ncccc21 | 4.1 | 5.7 | -0.9 | x | x
O=C(N/C(=C\c1cccnc1)C(=O)N1CCOCC1)c1ccco1 | 1.1 | -32.7* | -6.5 | -10.1 | 6.0
NC(=O)COc1ccc(C(=O)NCC2(N3CCOCC3)CCCCC2)cc1 | 0.3 | -32.0* | 0.4 | 1.3 | -0.3
C=CCNC(=O)CSc1cc([N+](=O)[O-])cc(S(=O)(=O)Cc2ccccc2)c1 | 7.0 | 2.5 | 7.2 | 4.6 | 2.6
CC(=O)NN1C(=O)/C(=C\c2ccc(O)cc2)SC1=S | 14.9 | -8.0 | -4.3 | -2.8 | 2.4
